Measured values reported in ChEMBL document CHEMBL1961873, “Compounds: GSK PKIS; Assays: Nanosyn kinase panel” (2012).

Experiments:
[1] = target: RAF proto-oncogene serine/threonine-protein kinase (Homo sapiens) (UniProt P04049); details: at 1 µM;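 also: values are the mean percent inhibition of CRAF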
[2] = target: T1, Interleukin-1 receptor-associated kinase 4 (Homo sapiens) (UniProt Q9NWZ3); details: at 0.1 µM
T1 sequence (whole entry): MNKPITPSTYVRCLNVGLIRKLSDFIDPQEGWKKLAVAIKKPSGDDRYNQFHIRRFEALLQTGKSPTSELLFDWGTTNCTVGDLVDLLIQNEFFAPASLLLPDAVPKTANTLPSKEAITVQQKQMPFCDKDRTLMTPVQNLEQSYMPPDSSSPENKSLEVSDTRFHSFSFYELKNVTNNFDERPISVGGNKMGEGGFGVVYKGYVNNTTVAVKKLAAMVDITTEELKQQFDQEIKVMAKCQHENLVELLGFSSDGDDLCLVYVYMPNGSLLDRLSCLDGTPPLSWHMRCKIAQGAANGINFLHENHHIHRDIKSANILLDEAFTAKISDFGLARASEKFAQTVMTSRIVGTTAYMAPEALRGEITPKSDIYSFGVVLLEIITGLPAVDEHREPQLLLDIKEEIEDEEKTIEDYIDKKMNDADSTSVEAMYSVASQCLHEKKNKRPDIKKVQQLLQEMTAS

[3] = target: T1, Interleukin-1 receptor-associated kinase 4 (Homo sapiens); details: at 1 µM
[4] = target: Leucine-rich repeat serine/threonine-protein kinase 2 (Homo sapiens) (UniProt Q5S007); details: at 0.1 µM
[5] = target: Leucine-rich repeat serine/threonine-protein kinase 2 (Homo sapiens) (UniProt Q5S007); details: at 1 µM
[6] = system: Leucine-rich repeat serine/threonine-protein kinase 2 (Homo sapiens), Q5S007 [G2019S]; details: at 0.1 µM
[7] = system: Leucine-rich repeat serine/threonine-protein kinase 2 (Homo sapiens), Q5S007 [G2019S]; details: at 1 µM

Chain of Leucine-rich repeat serine/threonine-protein kinase 2 (Homo sapiens) (Q5S007 whole entry): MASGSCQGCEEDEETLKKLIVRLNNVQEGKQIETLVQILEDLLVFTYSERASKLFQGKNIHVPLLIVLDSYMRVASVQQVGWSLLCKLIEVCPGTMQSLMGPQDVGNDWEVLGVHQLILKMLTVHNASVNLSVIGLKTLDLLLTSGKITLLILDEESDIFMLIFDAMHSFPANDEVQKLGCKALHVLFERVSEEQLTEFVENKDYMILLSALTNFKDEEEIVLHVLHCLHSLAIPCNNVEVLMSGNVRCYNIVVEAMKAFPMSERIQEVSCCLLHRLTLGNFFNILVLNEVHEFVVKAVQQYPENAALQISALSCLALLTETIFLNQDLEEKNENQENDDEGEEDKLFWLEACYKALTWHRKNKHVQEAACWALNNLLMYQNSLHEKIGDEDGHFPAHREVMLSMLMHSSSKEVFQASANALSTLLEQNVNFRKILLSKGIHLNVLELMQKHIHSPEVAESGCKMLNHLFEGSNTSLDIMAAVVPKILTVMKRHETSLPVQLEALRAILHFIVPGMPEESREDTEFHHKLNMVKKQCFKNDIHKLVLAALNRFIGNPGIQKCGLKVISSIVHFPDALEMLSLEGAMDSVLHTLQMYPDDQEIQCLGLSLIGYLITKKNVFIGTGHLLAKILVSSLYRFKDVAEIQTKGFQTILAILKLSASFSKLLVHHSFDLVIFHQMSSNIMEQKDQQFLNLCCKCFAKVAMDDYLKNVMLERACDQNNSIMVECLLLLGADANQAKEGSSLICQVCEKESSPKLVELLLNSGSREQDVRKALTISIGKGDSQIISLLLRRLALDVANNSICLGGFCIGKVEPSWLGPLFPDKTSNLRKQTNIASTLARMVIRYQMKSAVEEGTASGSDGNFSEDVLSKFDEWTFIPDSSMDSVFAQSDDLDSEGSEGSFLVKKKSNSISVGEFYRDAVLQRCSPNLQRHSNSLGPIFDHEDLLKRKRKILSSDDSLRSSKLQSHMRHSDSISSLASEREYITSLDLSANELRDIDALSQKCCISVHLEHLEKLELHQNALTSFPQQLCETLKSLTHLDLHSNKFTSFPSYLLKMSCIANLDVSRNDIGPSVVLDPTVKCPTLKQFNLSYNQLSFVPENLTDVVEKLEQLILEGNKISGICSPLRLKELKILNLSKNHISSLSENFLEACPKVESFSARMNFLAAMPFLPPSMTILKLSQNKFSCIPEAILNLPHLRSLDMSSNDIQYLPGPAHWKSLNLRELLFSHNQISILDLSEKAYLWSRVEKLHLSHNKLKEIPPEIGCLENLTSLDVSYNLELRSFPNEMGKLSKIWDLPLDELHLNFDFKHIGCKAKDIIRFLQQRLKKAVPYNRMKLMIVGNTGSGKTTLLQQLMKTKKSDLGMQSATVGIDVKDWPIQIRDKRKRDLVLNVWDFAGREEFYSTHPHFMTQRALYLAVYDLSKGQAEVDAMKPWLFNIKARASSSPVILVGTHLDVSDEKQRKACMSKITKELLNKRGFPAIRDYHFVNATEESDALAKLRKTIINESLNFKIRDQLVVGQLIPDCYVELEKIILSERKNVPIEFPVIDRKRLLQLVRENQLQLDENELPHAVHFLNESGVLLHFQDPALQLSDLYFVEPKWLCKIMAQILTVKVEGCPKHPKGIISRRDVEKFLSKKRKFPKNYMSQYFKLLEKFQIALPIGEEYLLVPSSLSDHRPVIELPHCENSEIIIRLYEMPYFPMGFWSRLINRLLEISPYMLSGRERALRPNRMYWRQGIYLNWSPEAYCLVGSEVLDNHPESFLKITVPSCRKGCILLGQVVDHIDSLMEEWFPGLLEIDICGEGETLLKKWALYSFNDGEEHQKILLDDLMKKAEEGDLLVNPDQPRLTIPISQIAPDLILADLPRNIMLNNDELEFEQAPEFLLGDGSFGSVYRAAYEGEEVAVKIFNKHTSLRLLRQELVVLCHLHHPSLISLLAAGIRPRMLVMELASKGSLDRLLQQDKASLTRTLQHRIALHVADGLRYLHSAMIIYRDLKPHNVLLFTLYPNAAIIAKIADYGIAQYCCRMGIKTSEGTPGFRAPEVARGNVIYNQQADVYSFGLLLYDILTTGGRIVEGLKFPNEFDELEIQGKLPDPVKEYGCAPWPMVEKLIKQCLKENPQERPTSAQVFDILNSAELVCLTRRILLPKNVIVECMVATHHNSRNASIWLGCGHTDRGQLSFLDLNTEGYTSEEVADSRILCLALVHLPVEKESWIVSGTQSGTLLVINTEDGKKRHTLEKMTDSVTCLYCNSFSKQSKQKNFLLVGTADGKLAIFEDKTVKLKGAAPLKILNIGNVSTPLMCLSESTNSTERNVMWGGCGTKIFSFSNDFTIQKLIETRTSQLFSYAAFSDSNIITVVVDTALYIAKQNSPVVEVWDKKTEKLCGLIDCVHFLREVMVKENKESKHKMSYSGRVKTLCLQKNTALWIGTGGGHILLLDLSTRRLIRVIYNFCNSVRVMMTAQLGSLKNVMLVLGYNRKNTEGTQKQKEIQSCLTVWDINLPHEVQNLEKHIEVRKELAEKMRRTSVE
Chain of Leucine-rich repeat serine/threonine-protein kinase 2 (Homo sapiens), Q5S007 [G2019S] (Q5S007 whole entry G2019S): as the sequence (Q5S007 whole entry) above, with G2019S counted along it
Chain of RAF proto-oncogene serine/threonine-protein kinase (Homo sapiens) (P04049 whole entry): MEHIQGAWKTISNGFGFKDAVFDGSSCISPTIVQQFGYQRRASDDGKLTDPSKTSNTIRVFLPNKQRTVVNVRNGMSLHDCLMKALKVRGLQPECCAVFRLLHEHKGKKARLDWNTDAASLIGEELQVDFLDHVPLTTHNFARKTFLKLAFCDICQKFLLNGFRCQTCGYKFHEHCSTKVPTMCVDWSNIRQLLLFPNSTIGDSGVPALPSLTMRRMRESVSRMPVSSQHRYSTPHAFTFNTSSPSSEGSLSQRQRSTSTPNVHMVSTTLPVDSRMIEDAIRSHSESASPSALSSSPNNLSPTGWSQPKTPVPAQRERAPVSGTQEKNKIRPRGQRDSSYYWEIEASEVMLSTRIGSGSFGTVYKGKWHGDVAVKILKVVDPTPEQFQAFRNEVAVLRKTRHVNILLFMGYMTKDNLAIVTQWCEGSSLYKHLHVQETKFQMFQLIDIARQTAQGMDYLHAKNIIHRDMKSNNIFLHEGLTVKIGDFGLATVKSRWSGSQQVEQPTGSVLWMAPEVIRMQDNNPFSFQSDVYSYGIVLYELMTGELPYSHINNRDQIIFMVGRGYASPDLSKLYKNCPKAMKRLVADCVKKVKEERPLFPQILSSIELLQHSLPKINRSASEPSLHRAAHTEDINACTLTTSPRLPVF

Row | Compound | inhibition [1] | inhibition [2] | inhibition [3] | inhibition [4] | inhibition [5] | inhibition [6] | inhibition [7]
1 | Fc1ccc(-c2nn3ccccc3c2-c2ccncc2)cc1 | -9.31% | 2.69% | 0.14% | 1.66% | 3.74% | 1.38% | 4.57%
2 | N#Cc1c(NC(=O)CN2CCOCC2)sc2c1CCCC2 | -1.23% | 1.87% | 2.93% | 2.88% | 8.63% | 3.95% | 8.85%
3 | COc1cc2ncn(-c3cc(OCc4ccccc4C(F)(F)F)c(C(=O)N(C)C)s3)c2cc1OC | -3.66% | 2.2% | -0.25% | 2.7% | 15.2% | 1.6% | 16.7%
4 | CCn1c(-c2nonc2N)nc2cnc(Oc3cccc(NC(=O)c4ccc(N(C)C)cc4)c3)cc21 | -4.15% | 0.85% | 0.95% | 2.37% | 6.56% | 5.49% | 27.4%
5 | COC(=O)Nc1nc2ccc(Oc3ccc(NC(=O)Nc4cccc(Cl)c4)cc3)cc2[nH]1 | 5.38% | -0.12% | 0.32% | 6.71% | 14.1% | 5% | 6.86%
6 | CCCN1CCC(c2ccc(Nc3nc(Nc4cc(F)ccc4C(N)=O)c4cc[nH]c4n3)c(OC)c2)CC1 | 17.1% | 3.12% | 3.69% | 85.5% | 89.7% | 79.9% | 64.4%
7 | COc1ccc2[nH]c3c4[nH]c5ccc(OC)cc5c4c4c(c3c2c1)C(=O)NC4=O | -1.59% | -1.07% | 4.52% | 20.8% | 24.3% | 61% | 63.2%
8 | CCn1cc(-c2ccnc3[nH]ccc23)c(-c2cccc(NC(=O)Nc3ccc(OCc4ccccc4)cc3)c2)n1 | -2.76% | -0.99% | -0.44% | 2.13% | 3.32% | 3.73% | 4%
9 | CCN1CCC(CC(=O)Nc2n[nH]c3nnc(-c4cccc(F)c4F)cc23)CC1 | 10.2% | 0.45% | 1.11% | 2.47% | 4.14% | 2.58% | 4.75%
10 | O=S(=O)(CCNCc1ccc(-c2ccc3ncnc(Nc4ccc(OCc5cccc(F)c5)c(Cl)c4)c3c2)o1)c1ccccc1 | 1.37% | 2.14% | 2.63% | 4.97% | 4.53% | 6.27% | 9.28%
11 | COc1ccc(CNC(=O)c2ccc(-c3cc(-c4nnc(C)o4)ccc3C)cc2)cc1 | -4.44% | 0.85% | 1.98% | 3.51% | 10.8% | 5.52% | 9.35%
12 | CC(=O)NCc1cccc(C#Cc2cncnc2Nc2ccc(OCc3cccc(F)c3)c(Cl)c2)c1 | -4.04% | 2.92% | 0.5% | 0.41% | 7.51% | 2.36% | 7.6%
13 | Nc1nc(-c2cccc(Cl)c2)c(-c2ccc3ncccc3n2)s1 | -0.32% | 3.86% | 2.05% | 3.53% | 7.21% | 6.96% | 9.35%
14 | COC(=O)c1sc(-n2cnc3cc(OC)c(OC)cc32)cc1OCc1ccccc1C(F)(F)F | 3.19% | -0.1% | 1.88% | 4.15% | 10.7% | 4.24% | 19.4%
15 | COc1ccc(-c2oc3ncnc(N)c3c2-c2ccc(NC(=O)Nc3cc(C(F)(F)F)ccc3F)cc2)cc1 | 5.86% | -1.07% | 2.91% | 6.22% | 15% | 5.81% | 16.8%
16 | c1ccc(-c2nc3n(c2-c2ccc4c(c2)OCO4)CCC3)nc1 | -1.34% | 0.9% | 0.56% | 1.19% | 3.89% | 2.25% | 3.64%
17 | CS(=O)(=O)CCNCc1ccc(-c2ccc3ncnc(Nc4ccc(OCc5ccccc5)c(C(F)(F)F)c4)c3c2)o1 | 0.04% | 0.72% | 1.09% | 2.22% | 4.18% | 4.54% | 5.03%

Row | Compound | inhibition [1] | inhibition [2] | inhibition [3] | inhibition [4] | inhibition [5] | inhibition [6] | inhibition [7]
18 | CN1CCC(n2cnc(-c3ccc(F)cc3)c2-c2ccnc(Nc3ccccc3)n2)CC1 | -0.18% | 1.95% | 1.28% | 1.16% | 3.05% | 1.22% | 5.12%
19 | CCCN(CCS(C)(=O)=O)Cc1ccc(-c2ccc3ncnc(Nc4ccc(OCc5cccc(F)c5)c(Cl)c4)c3c2)o1 | -0.27% | -3.12% | 0.98% | 3.72% | 4.95% | 4.3% | 6.74%
20 | CNC(=O)c1cccc(C#Cc2cncnc2Nc2ccc(OCc3cccc(F)c3)c(Cl)c2)c1 | -1.34% | -3.89% | 0.26% | 0.02% | 3.48% | -1.1% | 3.49%
21 | NC(=O)c1sc(-n2cnc3ccc(C(F)(F)F)cc32)cc1OCc1ccccc1Br | -3.37% | 0.72% | 1.61% | 1.61% | 6.09% | 2.3% | 12.8%
22 | COc1ccc(-c2cc(-c3c[nH]nc3-c3ccccn3)ccn2)cc1 | 0.07% | -2.78% | 2.03% | 2.47% | 7.04% | 4.82% | 7.48%
23 | CNC(=O)c1cncc(/C=C/c2ccccc2Cl)c1 | -3.13% | -1.64% | 0.01% | 3.2% | 4.57% | 1.78% | 6.07%
24 | Fc1cccc(COc2ccc(Nc3ncnc4sc(-c5ccco5)cc34)cc2Cl)c1 | 0.89% | 0.84% | 1.26% | 3.64% | 6.42% | 5.67% | 9.11%
25 | NS(=O)(=O)c1ccc(Nc2ncc(-c3ccccc3)o2)cc1 | -4.28% | -2.68% | 1.92% | 3.47% | 15% | 5.15% | 19.4%
26 | CN(C)CCOc1ccc(-c2nc(-c3ccncc3)c(-c3ccc4c(c3)CC/C4=N\O)[nH]2)cc1 | 69.9% | -2.04% | 2.08% | 2.63% | 6.56% | 2.57% | 9.36%
27 | CC(=O)Nc1cccc(C#Cc2cncnc2Nc2ccc(OCc3cccc(F)c3)c(Cl)c2)c1 | 1.55% | -1.12% | 1.86% | 4.77% | 7.3% | 3.19% | 8.37%
28 | CS(=O)(=O)CCNCc1coc(-c2ccc3ncnc(Nc4ccc(OCc5ccccc5)cc4)c3c2)c1 | 2.03% | 1.8% | 2.23% | 0.86% | 5.65% | 1.72% | 5.71%
29 | CC(C)COC(=O)c1ccc2c(c1)/C(=C/Nc1ccc(S(N)(=O)=O)cc1)C(=O)N2 | 0.2% | 2.68% | 0.81% | 7.28% | 22.7% | 23.3% | 64.1%
30 | CC1=C(C(=O)Nc2cc(Cl)c3[nH]ncc3c2)C(c2ccc(C(F)(F)F)cc2)CC(=O)N1 (stereo unspecified) | -5.81% | 2.04% | 1.44% | 2.62% | 4.9% | 4.35% | 12.6%
31 | CCn1c(-c2nonc2N)nc2c(C#CC(C)(C)O)ncc(OC3CCNCC3)c21 | 1.95% | 2.02% | 1.93% | 0.26% | 6.79% | 3.92% | 12%
32 | CN1CCC(n2cnc(-c3ccc(F)cc3)c2-c2ccnc(N)n2)CC1 | -4.14% | 3.88% | 0.94% | 0.66% | 1.74% | 1.6% | 9.24%
33 | [O-][S+]1CCN(Cc2ccc(-c3ccc4ncnc(Nc5ccc(OCc6cccc(F)c6)c(Cl)c5)c4c3)o2)CC1 | -3.13% | 1.66% | 1.66% | 3.74% | 3.96% | 6.35% | 11.4%
